# Results published in PubChem BioAssay (NCI).
# Where “and” joins values, the source holds several entries; their conditions need not be identical. Equal entries are not always repeated. Compounds without any hit were thinned out: in the full panel of roughly 79,000, 15% have a hit. More than one record can exist for a structure, and the calls need not agree. Calls of active or inactive are those of the source. Cut-off read from the data, not from the text of the source: active = growth inhibition above about 70%; inactive = the rest.
# Assays:
# [1] = NCI Yeast Anticancer Drug Screen. Data for the rad50 strain (AID 155);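 note: 0% = growth of vehicle-only cultures of the same strain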; settings: S. cerevisiae rad50 strain growth inhibition; at 50.0 µM; stronger effect = higher value
# How it was run: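 DNA repair mutant yeast, compound exposure, growth read-out; inhibition is taken relative to vehicle.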
# [2] = NCI Yeast Anticancer Drug Screen. Data for the mec2-1 strain (AID 157); settings: S. cerevisiae mec2-1 strain, at 50.0 µM, stronger effect = higher value
# How it was run: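 Vehicle-treated cultures served as reference for growth inhibition of compound-exposed mec2-1 yeast.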
# [3] = NCI Yeast Anticancer Drug Screen. Data for the sgs1 mgt1 strain (AID 161);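 note: 0% = growth of cultures given vehicle only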; settings: S. cerevisiae sgs1 mgt1 strain, at 50.0 µM, stronger effect = higher value
# How it was run: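 Inhibition of yeast growth, normalised to vehicle-treated controls, is reported for a strain bearing genetic alterations in DNA damage repair.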
# [4] = NCI Yeast Anticancer Drug Screen. Data for the cln2 rad14 strain (AID 165);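 note: 0% = growth equal to vehicle treated cultures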; settings: S. cerevisiae cln2 rad14 strain, at 50.0 µM, stronger effect = higher value
# How it was run: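 Each compound was tested on cln2 rad14 yeast. Inhibition of growth was calculated against vehicle-exposed controls.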
# [5] = NCI Yeast Anticancer Drug Screen. Data for the bub3 strain (AID 167); settings: S. cerevisiae bub3 mutant strain, at 50.0 µM, stronger effect = higher value
# How it was run: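 In this screen, a yeast mutant lacking normal mitotic checkpoint function is challenged with compound. Relative growth versus vehicle gives the inhibition value.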
# [6] = NCI Yeast Anticancer Drug Screen. Data for the mlh1 rad18 strain (AID 175); settings: S. cerevisiae mlh1 rad18 strain growth inhibition; at 50.0 µM; stronger effect = higher value
# How it was run: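 Vehicle-treated cultures served as the reference for growth inhibition in a yeast strain carrying DNA damage repair alterations exposed to each compound.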
Compound,growth inhibition [1],growth inhibition [2],growth inhibition [3],growth inhibition [4],growth inhibition [5],growth inhibition [6]
O=C(O)C1CC[N-]CC1.O=C(O)C1CC[N-]CC1.[Cl][Pt+2][Cl],14.8% (inactive) and -3.75% (inactive),13.6% (inactive) and -0.6% (inactive),24.4% (inactive) and -1.25% (inactive),-5.25% (inactive) and -42.3% (inactive),-5.8% (inactive) and -2.85% (inactive),17.5% (inactive) and 5.45% (inactive)
COc1ccc(-c2nc(SC3OC(COC(C)=O)C(OC(C)=O)C(OC(C)=O)C3OC(C)=O)n(C3OC(COC(C)=O)C(OC(C)=O)C(OC(C)=O)C3OC(C)=O)c(=O)c2C#N)cc1 (stereo not drawn),11.2% (inactive) and -3.9% (inactive),8.85% (inactive) and -1% (inactive),22.4% (inactive) and 18.1% (inactive),-6.15% (inactive) and -19.5% (inactive),3.35% (inactive) and 14.9% (inactive),-12.7% (inactive) and -3.55% (inactive)
Cc1ccc2c(c1)P(=O)(O)c1cc(C)ccc1S2(=O)=O,-0.75% (inactive) and 4.5% (inactive),11.2% (inactive) and -2.65% (inactive),6.75% (inactive) and -4.1% (inactive),-1.1% (inactive) and -1.2% (inactive),0.45% (inactive) and -9.3% (inactive),-1.1% (inactive) and -0.2% (inactive)
COc1ccc(/C=C\c2cc(OC)c(OC)c(OC)c2)cc1OC(=O)C(N)CCC(=O)O (stereo not drawn),-5.3% (inactive) and 8.35% (inactive),-18.3% (inactive) and -10.8% (inactive),-0.6% (inactive) and -3.85% (inactive),21.9% (inactive) and 6.7% (inactive),-19.6% (inactive) and 34% (inactive),79.2% (active) and 3.3% (inactive)
CC(C)CCC(N)C(=O)O (stereo not drawn),-11.7% (inactive) and 0.15% (inactive),-14.9% (inactive) and -0.55% (inactive),-11.5% (inactive) and -6% (inactive),-42.5% (inactive) and -15.7% (inactive),-3.25% (inactive) and 3.75% (inactive),-22.6% (inactive) and -2% (inactive)
CN(C)CC(O)c1cc2ccccc2c2ccccc12 (stereo not drawn),3.3% (inactive) and -1.9% (inactive),22.6% (inactive) and -10.7% (inactive),3.4% (inactive) and -2.3% (inactive),,18.4% (inactive) and -5.5% (inactive),8.65% (inactive) and -14.2% (inactive)
O=c1c(O)c(-c2ccc(O)c(O)c2)oc2cc(O)ccc12,-15.2% (inactive) and -57% (inactive),-14.6% (inactive) and -40.4% (inactive),-3.25% (inactive) and -24.9% (inactive),0.2% (inactive) and -25% (inactive),-15.1% (inactive) and -48.1% (inactive),-3.7% (inactive) and -37.3% (inactive)
OCC1OC(n2cnc3cncnc32)C(O)C1O (stereo not drawn),12.4% (inactive) and 3.3% (inactive),-40% (inactive) and 24.9% (inactive),13.4% (inactive) and 23.4% (inactive),12.3% (inactive) and -35.8% (inactive),-3.65% (inactive) and 22.6% (inactive),2.15% (inactive) and 29.9% (inactive)
NC(=S)N/N=C/c1ccc([N+](=O)[O-])cc1,40.4% (inactive) and 11.5% (inactive),29.7% (inactive) and 13.2% (inactive),29.2% (inactive) and 4.5% (inactive),,5.7% (inactive) and 3.7% (inactive),30.9% (inactive) and 5.95% (inactive)
CC(=O)OCC(OC(C)=O)C(OC(C)=O)C(OC(C)=O)C(COC(=O)c1ccccc1)OC(=O)c1ccccc1 (stereo not drawn),4.35% (inactive) and 18.9% (inactive),-3.75% (inactive) and 5.75% (inactive),-10.6% (inactive) and -4.1% (inactive),-21.1% (inactive) and 3.7% (inactive),4.35% (inactive) and -0.35% (inactive),2.15% (inactive) and 10.3% (inactive)
COC(=O)C(CC(C)C)NC(=O)CN1C(=O)c2ccccc2C1=O (stereo not drawn),-12.9% (inactive) and 9.2% (inactive),-5.95% (inactive) and 10.9% (inactive),6.75% (inactive) and 4.6% (inactive),5.05% (inactive) and 6.3% (inactive),-10% (inactive) and 7.3% (inactive),-2.4% (inactive) and 1.45% (inactive)
CC(CCC(=O)O)C(=O)O (stereo not drawn),-16% (inactive) and 17.4% (inactive),-7.65% (inactive) and -15.8% (inactive),-8.6% (inactive) and -4.6% (inactive),-5.7% (inactive) and 0.25% (inactive),,-8.5% (inactive) and 9.8% (inactive)
CC(C)(C)c1cc([N+](C)(C)C)cc(C(C)(C)C)n1,1.6% (inactive) and 19.6% (inactive),-5.3% (inactive) and 8.25% (inactive),1.05% (inactive) and 14.8% (inactive),2.3% (inactive) and -16.7% (inactive),20.6% (inactive) and -2.05% (inactive),6.3% (inactive) and -5.55% (inactive)
ClCC(CCl)(CCl)CCl,24.6% (inactive) and 1.15% (inactive),6.95% (inactive) and -12.9% (inactive),13.4% (inactive) and 7.95% (inactive),6% (inactive) and 20.1% (inactive),,5.85% (inactive) and 1.45% (inactive)
O=C1OC(c2ccccc2)=N/C1=C\c1ccccc1O,-4.65% (inactive) and -9.75% (inactive),-13.2% (inactive) and -16.3% (inactive),-0.2% (inactive) and -1.3% (inactive),2.6% (inactive) and 7.3% (inactive),-1.7% (inactive) and -13.6% (inactive),-21.1% (inactive) and -0.55% (inactive)
CC(CC(=O)O)C(C(=O)O)C(=O)O (stereo not drawn),0.4% (inactive) and 7.6% (inactive),-25.9% (inactive) and 2.4% (inactive),-33.5% (inactive) and -16.6% (inactive),-32.2% (inactive) and 0.4% (inactive),-21.8% (inactive) and 8.7% (inactive),-18.3% (inactive) and -7.75% (inactive)
CC(=O)Nc1ccc(S(=O)c2ccc(NC(C)=O)cc2)cc1,-25.6% (inactive) and 12% (inactive),-21.3% (inactive) and 9.5% (inactive),-45.5% (inactive) and 12.1% (inactive),7.1% (inactive) and -22.4% (inactive),-15.6% (inactive) and 10.3% (inactive),-34.8% (inactive) and 24.6% (inactive)
